p53 reactivation – qHTS assay for re-activators of p53 using a Luc reporter; H1299 p53-A138V BP100-luciferase reporter, luminescence, 24 h; Potency, µM (top dose mostly 92.2 µM), for the others: at the top dose activity change, positive = activation, usual class: activators; actives 0.063% (n = 320,000); further: % of control where 0% means no effect; nearly all actives have a fitted effect of over 45% in size
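p53-null H1299 cells stably carrying temperature-sensitive p53-A138V and a BP100-luciferase reporter were pinned with compounds (4-point, 1:5 series) and held 24 hrs at 37 deg C. Luminescence was read 10 min after detection reagent.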
SMN2 splice up – qHTS Assay for Enhancers of SMN2 Splice Variant Expression; HEK293 SMN2-luciferase splicing reporter, luminescence, 30-36 h; Potency, µM (doses to about 46.1 µM), inactives show at the top dose activity change, positive = activation, actives largely listed as activators; actives 2.8% (n = 210,000); further: % of control where 0% means no effect; nearly all actives have a fitted effect of over 55% in size
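HEK293 cells carry an SMN2 […]–luciferase reporter in which exon 7 inclusion puts luciferase in frame. Cells were plated 10-12 h before compound addition, then incubated 30-36 h at 37C. ONE-Glo luminescence was read; sodium butyrate at 4.5 mM final served as control.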
FLuc modulator – qHTS profiling assay for firefly luciferase inhibitor/activator using purifed enzyme and Km concentrations of substrates (counterscreen for miR-21 project) | Luciferin 4-monooxygenase (Photinus pyralis), P08659 | purified FLuc, Km substrates, luminescence inhibition | Potency, µM (titrated, usually from 57.5 µM), without a hit: at the highest dose activity change, negative = inhibition, most hits filed as inhibitors | actives 6.9% (n = 360,000);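 further: plate controls were vehicle for no effect and reference inhibitor for full effect; nearly all actives have a fitted effect of over 55% in size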
Target sequence (P08659 whole entry, looked up): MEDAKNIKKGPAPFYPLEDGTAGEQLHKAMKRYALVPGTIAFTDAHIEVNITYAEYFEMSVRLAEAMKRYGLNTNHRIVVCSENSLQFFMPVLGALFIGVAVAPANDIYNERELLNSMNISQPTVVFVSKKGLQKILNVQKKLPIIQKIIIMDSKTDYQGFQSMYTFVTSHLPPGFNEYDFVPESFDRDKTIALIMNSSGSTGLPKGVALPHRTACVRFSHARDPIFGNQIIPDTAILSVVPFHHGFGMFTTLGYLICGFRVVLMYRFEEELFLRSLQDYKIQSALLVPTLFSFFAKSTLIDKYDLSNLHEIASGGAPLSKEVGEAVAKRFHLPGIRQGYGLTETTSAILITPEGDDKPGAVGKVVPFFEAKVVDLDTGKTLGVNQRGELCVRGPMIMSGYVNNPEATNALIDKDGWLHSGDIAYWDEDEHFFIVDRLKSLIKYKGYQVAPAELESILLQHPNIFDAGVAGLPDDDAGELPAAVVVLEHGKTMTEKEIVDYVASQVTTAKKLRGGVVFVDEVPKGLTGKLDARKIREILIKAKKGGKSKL
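Purified P. pyralis luciferase, 10 nM final, with Km-level 10 uM D-luciferin and 10 uM ATP in 50 mM Tris acetate pH 7.5, 10 mM Mg acetate, 0.01% Tween-20, 0.05% BSA; 6-point qHTS titration about 60 µM downward; luminescence read.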
Rab9 prom act – qHTS Assay for Rab9 Promoter Activators | Huh7 Rab9 promoter-luciferase reporter, luminescence, 24 h | Potency, µM (titrated, usually from 9.22 µM), without a hit: at the highest dose activation, negative = inhibition, most hits filed as activators | actives 2.8% (n = 320,000) | AID 485297, 2010; further: % of control where 0% means no effect; nearly all actives have a fitted effect of over 60% in size
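Luminescence from Amplite-detected luciferase (10 minutes, ambient) reports Rab9 promoter activation. Before that, stable Rab9-luciferase Huh7 cells (1500/well, reduced-serum OP-MEM I plus 10% FBS) were exposed to compound for 24 hours at 37C.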
ELG1 genotox – qHTS screen for small molecules that induce genotoxicity in human embryonic kidney (HEK293T) cells expressing luciferase-tagged ELG1 | HEK293T ELG1-luciferase reporter, luminescence, 16 h | Potency, µM (doses to about 46 µM), for inactives: top-dose activity change, positive = activation, most hits filed as activators | actives 1.3% (n = 330,000); further: % of control where 0% means no effect; nearly all actives have a fitted effect of over 60% in size
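Screening used a luciferase reporter fused to human ELG1 in HEK293T cells. Luminescence was read on a CCD plate imager after 16 hr exposure and 30 min ONE-Glo incubation.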
NPC1 prom act – qHTS Assay for NPC1 Promoter Activators; Huh7 NPC1 promoter luciferase reporter, 24 h; Potency, µM (doses to about 9.22 µM), without a hit: at the top dose activation, usual class: activators; actives 2.4% (n = 320,000); further: % of control where 0% means no effect; nearly all actives have a fitted effect of over 60% in size
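Cells: Huh7 expressing luciferase under the NPC1 promoter, 1500/well. Seeded 2 h, compound added, incubated 24 h at 37 °C. Luciferase reagent, 10 min ambient, then luminescence.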
Starred values were filed as active, the others as inactive; ? = inconclusive; . = no result shown; [ ] = another dose, or the depositor's remark. Compounds with a hit are over-represented: about 7.4% of the library has one in this group of screens. The call rests on the fitted dose curve; in most records, active means well fitted curve in the direction sought with a large enough effect; inconclusive means small, poorly fitted or top-dose-only effect, or another doubt; inactive means no such curve, though single readings can be large; an effect the other way counts as inactive or inconclusive. Potency means the concentration at half of the fitted maximal effect.

SMILES	p53 reactivation	SMN2 splice up	FLuc modulator	Rab9 prom act	ELG1 genotox	NPC1 prom act
CCN(CC(=O)Nc1c(F)cccc1F)C(=O)CCN1C(=O)C2CC=CCC2C1=O (stereo not given)	0.5%	.	3.2%	-0.2%	0.6%	0.6%
CC(=O)Nc1ccc(-c2cn3c(n2)SCC3)cc1	?	.	?	2.82µM*	?	?
CC(C)c1ccc2c(c1)CC[C@H]1[C@@](C)(CN)CCC[C@@]21C	.	-6.2%[9.22 µM]	.	.	.	.
O=C(c1cc(-c2cccs2)on1)N1CCN(c2ccc(F)cc2)CC1	-2.5%	-52.6%	23.9µM*	0.7%	-7.3%	3.4%
Cc1[nH]c2ccccc2c1/C=N/NC(=O)c1cccc(Br)c1	18.9%	.	?	-0.4%	0.3%	0.0%
CCc1cccc(C)c1NC(=O)C(CC)Sc1nncn2c1cc1occc12 (stereo not given)	.	.	-1.9%	.	.	.
CCOC(=O)C1(CCc2ccccc2)CCN(C(=O)Cc2nonc2C)CC1	18.4%	2.6%	19µM*	?	11.9%	-0.6%
CCc1ccc(CN(Cc2cn[nH]c2-c2ccc(OC)cc2)C(=O)Nc2ccc(C)c(F)c2)cc1	.	.	3.5%	.	.	.
CC(/C=C/c1ccccc1)=N\Nc1nc(-c2ccccc2)cs1	5.9%	-22.9%	3.6%	-3.6%	-8.0%	-4.0%
Cc1cc(N)n(-c2ccccc2)n1	-2.3%	-0.4%	-0.1%	3.2%	1.1%	2.1%
Fc1cccc2sc(Nc3nnc(-c4ccco4)o3)nc12	?	3.55µM*	10.7µM*	2.51µM*	2.59µM*	3.98µM*
COc1ccc(NC(=O)O/N=C/c2ccc(N(C)C)cc2)cc1	?	.	21.3µM*	19.3%	6.6%	17.1%
O=C(Oc1cccc(Nc2ncnc3ccccc23)c1)c1ccccc1Cl	26.9%	-42.1%	16.9µM*	-8.0%	?	-5.7%
COc1ccc(NC(=O)c2ccc3c(c2)n(C)c(=O)n3C)cc1	-1.3%	?	?	-10.6%	?	-5.0%
CCN1CCN(c2csc3ccc(C)cc3c2=O)CC1	.	.	12µM*	.	.	.
COc1ccc(-n2ncc3c(NCCN4CCOCC4)ncnc32)cc1	19.6%	-8.4%	15.1µM*	?	14.6µM*	28.2%
Cc1oc(/N=C/c2cccc3ccccc23)c(C#N)c1C	-6.3%	-0.4%	-7.9%	0.9%	-1.6%	0.2%
CSC1=NSC2=NC(=O)/C(=C\c3ccc(OC(=O)c4ccco4)cc3)C(=N)N12	?	.	19µM*	1.58µM*	?	3.55µM*
Cc1cccn2cc(COc3ccc(-c4ccccc4)cc3)nc12	15.4%	.	9.53µM*	?	?	?
O=C(Nc1ccc(Br)cn1)c1cccc(S(=O)(=O)N2CCCC2)c1	16.5%	.	.	.	-2.6%	.
CC(=O)Nc1cccc(NC(=O)C2(c3cccs3)CCOCC2)c1	.	.	-1.2%	.	.	.
O=C(CCNC(=O)c1ccccc1Cl)Nc1nc2ccccc2s1	4.5%	.	?	?	?	?
C[C@H]1Cc2c(COc3ccccc3)nc3c(c2CO1)CN(C(=O)Cc1cccs1)CC3	.	-3.1%[9.22 µM]	.	.	.	.
CN(C)C1(CNC(=O)COc2cccc(Cl)c2)CCCCC1	.	.	3.1%	.	.	.
CCOC(=O)Nc1ccc2c(C)cc(=O)oc2c1	?	14.1µM*	15.1µM*	?	18.4µM*	?
SMILES	p53 reactivation	SMN2 splice up	FLuc modulator	Rab9 prom act	ELG1 genotox	NPC1 prom act
COc1cc(SC)ccc1C(=O)OCC(=O)N1CCN(C(C)=O)CC1	0.0%	.	-1.9%	0.7%	0.7%	-6.6%
CN1CCN(C(=O)CCN2C(=O)S/C(=C/c3ccc(Cl)cc3)C2=O)CC1	17.8%	-1.2%	?	2.0%	0.2%	5.7%
CCCc1ccc(C(=O)NC(=O)c2ccccc2O)cc1	0.8%	.	0.601µM*	?	5.7%	?
O=C(COc1ccccc1Cl)Nc1cccc(S(=O)(=O)N2CCCC2)c1	13.8%	.	19µM*	-2.1%	-1.3%	-6.5%
Cc1cc(C)c(S(=O)(=O)NCC(c2ccco2)S(=O)(=O)c2cccs2)c(C)c1 (stereo not given)	.	.	-1.7%	.	.	.
O=C(OCc1cc2ccccc2[nH]c1=O)c1ccccc1	1.4%	-12.5%	-0.3%	2.1%	1.6%	-9.7%
COc1ccc(/C=C/C(=O)c2ccc(Cl)cc2)c(OC)c1	?	-20.1%	2.13µM*	2.3%	?	15.7%
COC(=O)C(Cc1c[nH]c2ccccc12)NC(=O)c1ccccc1Br (stereo not given)	-1.7%	.	4.26µM*	-0.6%	-0.3%	-0.1%
c1ccc(-c2nc(-c3cccnc3)cs2)cc1	24.6%	.	12µM*	?	?	?
CC(=O)Nc1ccc(S(=O)(=O)Nc2cc(-c3cn4ccccc4n3)ccc2C)cc1	.	?	16.9µM*	.	.	.
COc1ccc2oc(=O)c(-c3nc(-c4cccs4)no3)cc2c1	.	.	1.1%	.	.	.
Cc1ccc(C)c(N2CCN(C(=O)C(C)n3nc(C)c4sc5ccccc5c4c3=O)CC2)c1 (stereo not given)	.	.	15.1µM*	.	.	.
CCOC(=O)C1CCN(C(=O)CNC(=O)c2nn(-c3ccc(OC)cc3)c(=O)c3ccccc23)CC1	29.1%	.	2.69µM*	26.1%	-3.1%	23.9%
CSc1nc2ccc(NC(=O)c3ccco3)cc2s1	?	.	9.53µM*	2.51µM*	8.2µM*	2.82µM*
CCOc1ncccc1C(=O)OCC(=O)c1cccs1	0.7%	4.5%	?	-5.3%	1.7%	-4.1%
Cc1ccccc1-c1cncnc1Nc1ccc(F)cc1	.	-5.9%	.	.	.	.
CN(C)/C=N/c1sc2c(c1C#N)CCCCC2	?	?	21.3µM*	?	?	?
COc1ccc2c(c1O)C(=O)c1ccccc1C2=O	3.6%	.	?	?	13.5%	?
O=C(O)c1cn(-c2ccccc2)nc1-c1ccc(F)cc1	3.5%	.	?	0.6%	-0.2%[9.26 µM]	-2.3%
O=C(COC(=O)c1cccnc1Cl)Nc1cc(S(=O)(=O)N2CCCCC2)ccc1Cl	-0.2%	2.8%	-1.4%	6.9%	-1.2%	-9.1%
CCc1ccc(C(=O)N/N=C(\C)c2ccncc2)s1	0.3%	.	16.9µM*	3.16µM*	?	3.55µM*

Source: PubChem (National Center for Advancing Translational Sciences (NCATS))
